PubChem BioAssay (Tox21)
Inconclusive results are not listed. The source made the active and inactive calls. Unless noted, calls follow the shape of the dose curve; as a rule, active = well fitted curve in the direction sought with a large enough effect in the repeat runs; inconclusive = weak or mixed curves; inactive = no such curve, though single readings can be large; an effect the other way counts as inactive or inconclusive.

What was measured:
[1] = qHTS assay for small molecules that induce genotoxicity in human embryonic kidney cells expressing luciferase-tagged ATAD5 (AID 651632); also: nearly all actives have a fitted effect of over 15% in size
How it was run: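 Test compounds were delivered by pin tool onto HEK293T reporter cells (2,000/well) expressing ATAD5 fused to luciferase. After 16 hr at 37C, 5% CO2, Amplite was added for 30 min at room temperature and luminescence was measured.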

[2] = qHTS assay for small molecule agonists of the p53 signaling pathway - cell viability (AID 651633; calls by dose curve;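 also: p53RE-bla HCT reporter cells with a stable beta-lactamase p53 reporter; series mostly up to about 83 µM; nearly all actives have a fitted effect of over 30% in size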)
How it was run: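 Viability counter-read: CellTiter-Glo luminescence (30 min, room temperature) in the same p53RE-bla plates. These plates had been exposed to compounds for 16 h at 37 C.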

[3] = qHTS assay for small molecules that induce genotoxicity in human embryonic kidney cells expressing luciferase-tagged ATAD5 - cell viability (AID 651634; calls by dose curve; also: nearly all actives have a fitted effect of over 25% in size)
How it was run: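 Quantitative high-throughput format. HEK293T cells expressing ATAD5 fused to luciferase were plated at 2,000 cells/well and treated 15.5 hr with compound versus DMSO. Viability was determined by fluorescent live-cell protease substrate, 30 min at 37C.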

[4] = qHTS assay for small molecule disruptors of the mitochondrial membrane potential - cell viability (AID 720634; calls by dose curve;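 also: human HepG2 liver cancer cells; series mostly up to about 83 µM; nearly all actives have a fitted effect of over 20% in size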)
How it was run: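 Same-well counter-screen: following the MMP dye addition, CellTiter-Glo was added to 1 hr compound-treated HepG2 cells and luminescence read after 30 min at room temperature.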

[5] = qHTS assay to test for compound auto fluorescence at 590 nm (red) in HepG2 cells (AID 720674)
How it was run: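 Red autofluorescence (Ex/Em 540/590 nm, Rose Bengal sodium equivalents) was measured in HepG2 cells, 2,000 per well in MEM plus 10% FBS, plated overnight at 37 C. Readings were taken 1 hr after adding 23 nL compound or DMSO, at 37 C and 5% CO2.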

[6] = qHTS assay to test for compound auto fluorescence at 535 nm (green) in HepG2 cells (AID 720675)
[7] = qHTS assay to test for compound auto fluorescence at 460 nm (blue) in HEK293 cells (AID 720678)
How it was run: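 Intrinsic compound fluorescence is recorded in live HEK293 cultures after overnight incubation at 37C, 5% CO2, using excitation 405 nm and emission 460 nm. Values are referenced to triamterene.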

[8] = qHTS assay to test for compound auto fluorescence at 590 nm (red) in HEK293 cells (AID 720679)
How it was run: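 Red autofluorescence, HEK293 cells: 2,000 cells/well; attach 4-5 hr 37C; add 23 nL cpd or DMSO; incubate o/n 37C 5% CO2; read Ex540/Em590; Rose Bengal sodium reference.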

[9] = qHTS assay for small molecule disruptors of the mitochondrial membrane potential (AID 720635)
How it was run: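 Mitochondrial membrane potential tracked with Mito-MPS dye, red aggregates (ex 540/em 590 nm) against green monomers (ex 490/em 535 nm). Compound treatment 1 hr at 37C, dye 30 min in HepG2.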
% is scaled to controls: 0 for no effect and ±100 for the full control effect.

CC(=O)OCC(=O)[C@@]1(O)CC[C@H]2[C@@H]3CCC4=CC(=O)C=C[C@]4(C)[C@H]3[C@@H](O)C[C@@]21C
inactive: Potency [1] | outcome [2] | outcome [3] | outcome [4] | outcome [5] | outcome [6] | outcome [7] | outcome [8]

CN(C)c1ccncc1
inactive: outcome [2] | outcome [4] | Potency [9] | outcome [5] | outcome [7] | outcome [8]

CNC(C)=O
inactive: Potency [1] | outcome [3] | outcome [4] | outcome [5] | outcome [6] | outcome [7] | outcome [8]

N=C(N)S(=O)O
inactive: Potency [1] | outcome [3] | outcome [4] | Potency [9] | outcome [5] | outcome [7] | outcome [8]

C=CCCCCCCCCCCCCCC
inactive: Potency [1] | outcome [2] | outcome [3] | outcome [4] | fluorescence, relative to Rose Bengal [5] -0.0589% [at 18.6 µM] | fluorescence, % of fluorescein control [6] -0.0523% [at 18.6 µM] | fluorescence, % of triamterene [7] 0.0937% [at 18.6 µM] | fluorescence, % of fluorescent control [8] 0.0885% [at 18.6 µM]

C=CCON/C(CCC)=C1\C(=O)CC(C)(C)C(C(=O)OC)=C1O
inactive: Potency [1] | outcome [2] | outcome [3] | outcome [4] | outcome [5] | outcome [6] | outcome [7] | outcome [8]

CC/C=C\CCCCCCCCCCOC(C)=O
inactive: Potency [1] | outcome [3] | outcome [4] | Potency [9] | outcome [5] | outcome [6] | outcome [7] | outcome [8]

CCCCN1C(=O)c2ccccc2C1=O
inactive: Potency [1] | outcome [2] | outcome [3] | outcome [4] | outcome [5] | outcome [6] | outcome [7] | outcome [8]

CC(C)(O)c1ccc(C(C)(C)O)cc1
inactive: Potency [1] | outcome [2] | outcome [3] | outcome [4] | Potency [9] | outcome [5] | outcome [7] | outcome [8]

Cc1ccccc1OCC(=O)O
inactive: Potency [1] | outcome [2] | outcome [3] | outcome [4] | outcome [5] | outcome [7] | outcome [8]

CC1(C)S[C@@H]2[C@H](NC(=O)Cc3ccccc3)C(=O)N2[C@H]1C(=O)O (tested in a mixture with another compound)
inactive: Potency [1] | outcome [2] | outcome [3] | outcome [4] | outcome [5] | outcome [6] | outcome [7] | outcome [8]

Cc1ccc(Br)cc1
inactive: outcome [2] | outcome [3] | outcome [4] | outcome [5] | outcome [6] | outcome [7] | outcome [8]

COC(=O)N/N=C/c1c[n+]([O-])c2ccccc2[n+]1[O-]
inactive: Potency [1] | outcome [2] | outcome [3] | outcome [4] | Potency [9] | outcome [5] | outcome [7] | outcome [8]

BrCCOc1ccccc1
inactive: Potency [1] | outcome [2] | outcome [3] | outcome [4] | outcome [5] | outcome [6] | outcome [7] | outcome [8]

O=C(CCBr)N1CCN(C(=O)CCBr)CC1
inactive: Potency [1] | outcome [2] | outcome [3] | outcome [4] | outcome [5] | outcome [6] | outcome [7] | outcome [8]

CCCCCCCCS(=O)(=O)O
inactive: outcome [2] | outcome [3] | outcome [4] | Potency [9] | outcome [5] | outcome [6] | outcome [7] | outcome [8]

CCCCCC(CC)OC(=O)CCCOc1ccc(Cl)cc1Cl (configuration not stated)
inactive: outcome [2] | outcome [3] | outcome [4] | Potency [9] | outcome [5] | outcome [6] | outcome [7] | outcome [8]

N#CC1(N)CCCCC1
inactive: Potency [1] | outcome [2] | outcome [3] | outcome [4] | outcome [5] | outcome [6] | outcome [7] | outcome [8]

CC1=C(O)C(=O)CO1
inactive: Potency [1] | outcome [3] | outcome [4] | outcome [5] | outcome [6] | outcome [7] | outcome [8]

CC[C@@]1(c2ccccc2)NC(=O)N(C)C1=O
inactive: Potency [1] | outcome [2] | outcome [3] | outcome [4] | outcome [5] | outcome [7] | outcome [8]

NC(=O)CC[C@@H](N)C(=O)O
inactive: Potency [1] | outcome [2] | outcome [3] | outcome [4] | Potency [9] | outcome [5] | outcome [7] | outcome [8]

COc1cc(NS(=O)(=O)c2ccc(N)cc2)ncn1
inactive: Potency [1] | outcome [2] | outcome [3] | outcome [4] | fluorescence, relative to Rose Bengal [5] -0.434% [at 18.6 µM] | fluorescence, % of fluorescein control [6] 0.0032% [at 18.6 µM] | fluorescence, % of triamterene [7] -0.148% [at 18.6 µM] | fluorescence, % of fluorescent control [8] 0.185% [at 18.6 µM]

CC/C=C/CCCCCCCCCCOC(C)=O
inactive: Potency [1] | outcome [3] | outcome [4] | Potency [9] | outcome [5] | outcome [6] | outcome [7] | outcome [8]

C[Si](C)(C)O[Si](O)(O)O
inactive: Potency [1] | outcome [2] | outcome [3] | outcome [4] | outcome [5] | outcome [6] | outcome [7] | outcome [8]

C=CC(=O)OCCOCCOCC
inactive: outcome [2] | outcome [3] | outcome [4] | Potency [9] | outcome [5] | outcome [6] | outcome [7] | outcome [8]

NNC(=O)OCc1ccccc1
inactive: outcome [2] | outcome [3] | outcome [4] | Potency [9] | outcome [5] | outcome [6] | outcome [7] | outcome [8]

C=CCN(CC=C)CC=C
inactive: Potency [1] | outcome [2] | outcome [3] | outcome [4] | outcome [5] | outcome [7] | outcome [8]
